Read-out in experiment [1]: solute carrier (SLCO1B1), SLCO1B1 (gene 10599)
In words: LTEA_HepaRG_SLCO1B1: Life Technologies and Expression Analysis (LTEA) Assay for solute carrier (SLCO1B1) using HepaRG (AID 2283530; active = hit-call score of the fitted dose curve at least 0.9, where 1 is the maximum; inactive = score below 0.9). The following applies: mRNA level, 48 h; actives raise or lower the signal. The procedure, abridged: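 Differentiated human HepaRG cells were exposed for 48 h in serum-free induction medium to eight half-log concentrations, top 100 uM, in 0.5% DMSO. SLCO1B1 mRNA was measured by qRT-PCR, normalized to ACTB, GAPDH and POLR2A, and fitted bidirectionally against DMSO.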

Read-out in experiment [2]: sulfotransferase 2A1 (SULT2A1), SULT2A1 (gene 6822)
In words: LTEA_HepaRG_SULT2A1: Life Technologies and Expression Analysis (LTEA) Assay for sulfotransferase 2A1 (SULT2A1) using HepaRG (AID 2283531; active = hit-call score of the fitted dose curve at least 0.9, where 1 is the maximum; inactive = score below 0.9). The following applies: mRNA level, 48 h; actives raise or lower the signal. The procedure, abridged: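 HepaRG human liver cells, 48 h exposure in serum-free induction medium to 8 half-log concentrations topping at 100 µM (0.5% DMSO), duplicate wells. SULT2A1 mRNA measured by TaqMan qRT-PCR, normalized to ACTB/GAPDH/POLR2A; bidirectional fit against DMSO.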

Read-out in experiment [3]: Transforming Growth Factor (TGFA), TGFA (gene 7039)
In words: LTEA_HepaRG_TGFA: Life Technologies and Expression Analysis (LTEA) Assay for Transforming Growth Factor (TGFA) using HepaRG (AID 2283532; active = hit-call score of the fitted dose curve at least 0.9, where 1 is the maximum; inactive = score below 0.9). The following applies: mRNA level, 48 h; actives raise or lower the signal. The procedure, abridged:
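Differentiated human HepaRG cells, plated 48 h then switched to serum-free induction medium, were exposed in duplicate for 48 h to 8-point half-log series from 100 uM in 0.5% DMSO. TGFA mRNA measured by qRT-PCR, normalized to ACTB/GAPDH/POLR2A, bidirectional fit versus DMSO.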

Read-out in experiment [4]: Transforming Growth Factor (TGFB1), TGFB1 (gene 7040)
The experiment is described as follows: LTEA_HepaRG_TGFB1: Life Technologies and Expression Analysis (LTEA) Assay for Transforming Growth Factor (TGFB1) Transporter using HepaRG (AID 2283533; active = hit-call score of the fitted dose curve at least 0.9, where 1 is the maximum; inactive = score below 0.9). The following applies: mRNA level, 48 h; actives raise or lower the signal. The procedure, abridged:
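Differentiated HepaRG cells exposed 48 hr in serum-free induction medium to eight half-log concentrations up to 100 uM (0.5% DMSO), duplicate; TGFB1 mRNA by TaqMan qRT-PCR normalised to ACTB, GAPDH, POLR2A; bidirectional fit against DMSO.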

Read-out in experiment [5]: Tumor necrosis factor receptor 1 (TNFRSF1A), TNFRSF1A (gene 7132)
In words: LTEA_HepaRG_TNFRSF1A: Life Technologies and Expression Analysis (LTEA) Assay for Tumor necrosis factor receptor 1 (TNFRSF1A) using HepaRG (AID 2283535; active = hit-call score of the fitted dose curve at least 0.9, where 1 is the maximum; inactive = score below 0.9). The following applies: mRNA level, 48 h; actives raise or lower the signal. The procedure, abridged: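 Differentiated HepaRG cells in serum-free induction medium, exposed 48 h in duplicate to 8 half-log concentrations up to 100 uM in 0.5% DMSO. TNFRSF1A mRNA by Fluidigm TaqMan qRT-PCR, normalized to ACTB, GAPDH, POLR2A; bidirectional fit.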

Read-out in experiment [6]: Thyroid Hormone Responsive (THRSP), THRSP (gene 7069)
In words: LTEA_HepaRG_THRSP: Life Technologies and Expression Analysis (LTEA) Assay for Thyroid Hormone Responsive (THRSP) using HepaRG (AID 2283536; active = hit-call score of the fitted dose curve at least 0.9, where 1 is the maximum; inactive = score below 0.9). The following applies: mRNA level, 48 h; actives raise or lower the signal. The procedure, abridged: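 Differentiated human HepaRG cells were exposed in duplicate for 48 h in serum-free induction medium to eight concentrations (top 100 uM, half-log steps, 0.5% DMSO). Expression was quantified by TaqMan qRT-PCR, normalized to ACTB, GAPDH and POLR2A, with bidirectional fitting against DMSO.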

Read-out in experiment [7]: UDP glucuronosyltransferase (UGT1A1), UGT1A1 (gene 54658)
The experiment is described as follows: LTEA_HepaRG_UGT1A1: Life Technologies and Expression Analysis (LTEA) Assay for UDP glucuronosyltransferase (UGT1A1) using HepaRG (AID 2283538; active = hit-call score of the fitted dose curve at least 0.9, where 1 is the maximum; inactive = score below 0.9). The following applies: mRNA level, 48 h; actives raise or lower the signal. The procedure, abridged:
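Human liver HepaRG cultures receive test chemical for 48 h, up to 100 uM in 0.5% DMSO, with phenobarbital induction controls. UGT1A1 mRNA is measured by qRT-PCR and normalized to ACTB, GAPDH and POLR2A.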

Read-out in experiment [8]: UDP glucuronosyltransferase (UGT1A6), UGT1A6 (gene 54578)
In words: LTEA_HepaRG_UGT1A6: Life Technologies and Expression Analysis (LTEA) Assay for UDP glucuronosyltransferase (UGT1A6) using HepaRG (AID 2283539; active = hit-call score of the fitted dose curve at least 0.9, where 1 is the maximum; inactive = score below 0.9). The following applies: mRNA level, 48 h; actives raise or lower the signal. The procedure, abridged:
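Differentiated HepaRG cells, ~100,000/well, were exposed for 48 h in serum-free induction medium with 0.5% DMSO to 8-point half-log series topping at 100 uM, in duplicate. mRNA measured by Fluidigm TaqMan qRT-PCR, normalized to ACTB, GAPDH and POLR2A.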

Read-out in experiment [9]: X-box binding protein 1 (XBP1), XBP1 (gene 7494)
In words: LTEA_HepaRG_XBP1: Life Technologies and Expression Analysis (LTEA) Assay for X-box binding protein 1 (XBP1) using HepaRG (AID 2283540; active = hit-call score of the fitted dose curve at least 0.9, where 1 is the maximum; inactive = score below 0.9). The following applies: mRNA level, 48 h; actives raise or lower the signal. The procedure, abridged: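 Differentiated human HepaRG cells in serum-free induction medium exposed 48 h in duplicate to eight half-log concentrations up to 100 uM in 0.5% DMSO. XBP1 mRNA measured by Fluidigm TaqMan qRT-PCR, normalized to ACTB, GAPDH, POLR2A; bidirectional fitting against DMSO.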

A short description of experiment [10]: LTEA_HepaRG_LDH_cytotoxicity: Cytotoxicity Assessment in the Life Technologies and Expression Analysis (LTEA) Assay (AID 2283563).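 For AC50: LDH activity released into spent culture medium as a marker of cell death.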 The procedure, abridged:
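Differentiated HepaRG cells in serum-free induction medium, exposed 48 h in duplicate to 8 half-log concentrations up to 100 uM in 0.5% DMSO. Cytotoxicity from LDH measured in spent medium, fit relative to DMSO.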

Experiment [11] can be described thus: ATG_XTT_Cytotoxicity: Cytotoxicity Assessment in the Attagene TRANS-FACTORIAL HepG2 Assay (AID 2283584). The procedure, abridged:
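HepG2 cells transiently transfected with GAL4-UAS multiple reporter units, dosed 24 h; cytotoxicity read by XTT as loss of signal versus DMSO baseline.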

Experiment [12] addresses Cellular tumor antigen p53 (Homo sapiens) (UniProt P04637). The experiment is described as follows: TOX21_p53_BLA_p2_ratio: Tox21 HCT-116 p53 Agonism Beta-lactamase Assay, Ratio, Phase 2 (AID 2283592). The procedure, abridged: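 HCT-116 cells with p53-responsive beta-lactamase reporter, 4000 cells/well, preincubated 5 h, then compound in DMSO (217-fold dilution) for 16 h at 37C. CCF4-AM substrate 2 h at room temperature; 460/530 nm emission ratio fitted upward versus DMSO.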

Experiment [13] in a line: TOX21_p53_BLA_p3_viability: Viability Assessment in the Tox21 HCT-116 p53 Agonism Beta-lactamase Assay, Phase 3 (AID 2283593).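 Note: cells exposed to compound for 16 h before reading.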 The procedure, abridged:
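HCT-116 cells (4000/well) rested 5 h at 37C, then got DMSO compounds by pin tool (217-fold dilution) for 16 h at 37C, 5% CO2. After the bla read, CellTiter-Glo was added and luminescence read at 30 min, room temperature.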

Experiment [14] has as its target Cellular tumor antigen p53 (Homo sapiens) (UniProt P04637). In words: TOX21_p53_BLA_p3_ratio: Tox21 HCT-116 p53 Agonism Beta-lactamase Assay, Ratio, Phase 3 (AID 2283596). The procedure, abridged: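 HCT116 p53-bla cells (4000/well) given compound in DMSO (217-fold dilution) after 5 h, incubated 16 h at 37C. CCF4-AM substrate 2 h at room temperature; 460/530 nm emission ratio, gain fitted against DMSO.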

Experiment [15] shares this target. In words: TOX21_p53_BLA_p5_ratio: Tox21 HCT-116 p53 Agonism Beta-lactamase Assay, Ratio, Phase 5 (AID 2283599). The procedure, abridged: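 HCT-116 cells carrying a p53-inducible beta-lactamase reporter were seeded at 4000 cells/well and dosed after 5 h with compound in DMSO (217-fold dilution). After 16 h at 37C, CCF4-AM substrate was added for 2 h, and the 460/530 nm emission ratio was scored as gain-of-signal versus DMSO.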

The target is the same in experiment [16]. In words: TOX21_p53_BLA_p4_ratio: Tox21 HCT-116 p53 Agonism Beta-lactamase Assay, Ratio, Phase 4 (AID 2283601). The procedure, abridged:
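HCT116 cells carrying an inducible beta-lactamase reporter were plated at 4000 cells/well, rested 5 h, then exposed to compounds in DMSO (217-fold dilution) for 16 h at 37C. CCF4-AM substrate was loaded 2 h at room temperature; 460/530 nm emission ratio scored gain-of-signal versus DMSO.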

Experiment [17] can be described thus: Tanguay_ZF_120hpf_MORT_legacy: (Legacy) Oregon State University Tanguay Lab 120 Hour Post-fertilization zebrafish Assay for Mortality (AID 2283633).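 For AC50: fitted as increase in binary mortality versus DMSO negative control.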 The procedure, abridged:
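Dechorionated Tropical 5D wild-type zebrafish embryos, one per well from 6 hpf, static exposure in 0.64% DMSO at 28C until 120 hpf. Mortality scored as binary by brightfield microscopy at 24 and 120 hpf.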

Experiment [18] is described as follows: TOX21_p53_BLA_p2_viability: Viability Assessment in the Tox21 HCT-116 p53 Agonism Beta-lactamase Assay, Phase 2 (AID 2283591).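 Note: compound exposure lasted 16 h at 37 °C; actives lower the ATP signal meaning cytotoxicity.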 The procedure, abridged:
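HCT-116 p53-bla cells (4000/well) rested 5 h at 37C, then received compounds in DMSO (217-fold dilution) for 16 h at 37C, 5% CO2. After the CCF4 read, CellTiter-Glo was added; ATP luminescence was read after 30 min at room temperature.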

A short description of experiment [19]: TOX21_p53_BLA_p4_viability: Viability Assessment in the Tox21 HCT-116 p53 Agonism Beta-lactamase Assay, Phase 4 (AID 2283597).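 Note: hits lower the luminescence signal meaning cytotoxicity.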 The procedure, abridged:
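HCT-116 p53-bla cells, 4000/well, dosed after 5 h attachment and incubated 16 h at 37 °C, 5% CO2. Viability from CellTiter-Glo ATP luminescence after 30 min at room temperature, taken after the beta-lactamase read; loss of signal indicates cytotoxicity.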

Experiment [20] in a line: TOX21_p53_BLA_p5_viability: Viability Assessment in the Tox21 HCT-116 p53 Agonism Beta-lactamase Assay, Phase 5 (AID 2283600). The procedure, abridged:
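HCT-116 p53 beta-lactamase reporter cells, 4000/well, were exposed to compound (pin transfer, 217-fold dilution) for 16 hours at 37C. Cellular ATP was read by CellTiter-Glo luminescence after 30 min at room temperature.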

Values joined by “and” are separate entries in the source; they are usually repeats but may differ in a detail not shown here. Equal values may be shown once. Results filed as inconclusive are left out. A structure can be active in one record and inactive in another. Active and inactive are the calls of the source. Rule for the calls, unless noted: active = hit-call score of the fitted dose curve at least 0.9, where 1 is the maximum; inconclusive = response in the unintended direction; inactive = score below 0.9.

Chain of Cellular tumor antigen p53 (Homo sapiens) (P04637 whole entry, looked up): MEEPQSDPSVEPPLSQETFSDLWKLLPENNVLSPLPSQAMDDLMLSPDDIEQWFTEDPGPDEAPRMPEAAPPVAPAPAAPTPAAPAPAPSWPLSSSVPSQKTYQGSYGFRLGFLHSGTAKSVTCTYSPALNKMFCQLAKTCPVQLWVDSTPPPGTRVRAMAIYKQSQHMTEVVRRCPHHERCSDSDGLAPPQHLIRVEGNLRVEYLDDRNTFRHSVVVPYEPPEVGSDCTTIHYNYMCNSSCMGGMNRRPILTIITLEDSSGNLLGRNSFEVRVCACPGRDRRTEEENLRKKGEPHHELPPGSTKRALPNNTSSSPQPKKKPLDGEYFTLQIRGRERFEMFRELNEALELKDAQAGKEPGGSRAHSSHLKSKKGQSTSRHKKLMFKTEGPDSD

Turning to `CC(C)(OO)c1ccccc1`, the call in experiment [1], in experiment [2], in [3], in experiment [4], in experiment [5] and in experiment [6] was inactive. The outcome in experiment [7], in [8], in experiment [9], in [10], in experiment [11] and in [12] was inactive. The outcome in experiment [13], in experiment [14], in experiment [15], in [16] and in experiment [17] was inactive.

For `O=[N+]([O-])c1ccc(O)c([N+](=O)[O-])c1`, the AC50 (in general, the concentration at which the activity in the assay is half-maximal) in experiment [1] is 20.4 µM (active); in experiment [2] it was 17.7 µM (active); in experiment [5] it was 4.42 µM (active); in [6], 9.32 µM (active); in experiment [7], 13.2 µM (active); in [8], 20.2 µM (active). The AC50 in [9] is 13.2 µM (active); in experiment [10], 88.5 µM (active); in [12], 69 µM (active) and 63.7 µM (active); in experiment [15] it was 79.2 µM (active); in [17], 26.4 µM (active). In addition, the call in [3], in experiment [4], in experiment [11], in [18], in experiment [13] and in [19] was inactive. Further, the outcome in [15], in experiment [20] and in [16] was inactive.

`CC12CC1(C)C(=O)N(c1cc(Cl)cc(Cl)c1)C2=O` (centres undefined): the call in experiment [1], in experiment [3], in experiment [4], in experiment [5], in [6] and in [8] was inactive. For the same molecule, the outcome in experiment [9], in experiment [10], in experiment [12], in experiment [13], in experiment [14] and in experiment [19] was inactive. Besides, the outcome in experiment [15], in experiment [20], in [16] and in [17] was inactive. In addition, the concentration at half-maximal activity (AC50) in [7] is 10.5 µM (active).

Values taken from PubChem BioAssay (EPA / NIEHS).
